Compounds without any hit were thinned out: in the full panel of roughly 79,000, 15% have a hit. Values without a mark were called inactive. Calls of active or inactive are those of the source. Rule as the data show it: active = growth inhibition above about 70%; inactive = the rest.

A short description of assay [1]: NCI Yeast Anticancer Drug Screen. Data for the rad50 strain (AID 155).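 Also: 0% = growth of vehicle-only cultures of the same strain.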 Conditions: S. cerevisiae rad50 strain growth inhibition, hits give high values. The method in brief:
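A DNA repair-deficient yeast mutant serves as the test organism; compound-induced growth inhibition is calculated against vehicle-treated cells.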

The nature of assay [2]: NCI Yeast Anticancer Drug Screen. Data for the mec2-1 strain (AID 157). Particulars: S. cerevisiae mec2-1 strain, hits give high values. The method in brief:
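Strain: mec2-1 (DNA repair/cell cycle alteration). Compound exposure, then growth measured; inhibition expressed relative to vehicle.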

Assay [3] can be described thus: NCI Yeast Anticancer Drug Screen. Data for the sgs1 mgt1 strain (AID 161).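 Also: 0% = growth of cultures given vehicle only.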 Conditions: S. cerevisiae sgs1 mgt1 strain, hits give high values. The essentials: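 Read-out: growth inhibition vs vehicle controls. Cells: mutant yeast strain deficient in DNA damage repair.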
Assay [4] is described as follows: NCI Yeast Anticancer Drug Screen. Data for the cln2 rad14 strain (AID 165).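 Also: 0% = growth equal to vehicle treated cultures.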 Particulars: S. cerevisiae cln2 rad14 strain, hits give high values. The essentials:
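Compounds are applied to the cln2 rad14 yeast strain, and growth is then compared with that of vehicle-treated cultures to give inhibition.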

The nature of assay [5]: NCI Yeast Anticancer Drug Screen. Data for the bub3 strain (AID 167). Particulars: S. cerevisiae bub3 mutant strain, hits give high values. The method in brief:
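Inhibition values come from growth of compound-treated mutant yeast normalised to vehicle-treated controls.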

Assay [6] can be described thus: NCI Yeast Anticancer Drug Screen. Data for the mlh1 rad18 strain (AID 175). Conditions: S. cerevisiae mlh1 rad18 strain growth inhibition, hits give high values. The method in brief:
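Read-out is yeast growth inhibition, calculated against vehicle-only controls. The compound was applied to a strain engineered with DNA damage repair alterations.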

The mark [7] stands for this setting: at 5.0 µM (retest, dose inferred, filed as 0.5).
Setting [8] is: at 50.0 µM (retest, dose inferred, filed as 5.0).

For `CCOC(=O)NC(c1ccc(C(NC(=O)OCC)P(=O)(O)NC23CC4CC(CC(C4)C2)C3)cc1)P(=O)(O)NC12CC3CC(CC(C3)C1)C2` (configuration not stated), the growth inhibition in assay [1] (setting [7]) was -8%; in assay [1] (setting [8]), -6%; in assay [1] (at 50.0 µM) it was 60.4%; in assay [2] (setting [7]), 5%; in assay [2] (setting [8]) it was -10%; in assay [2] (at 50.0 µM) it was 84.2% (active). Moreover, the growth inhibition in assay [3] (setting [7]) was -8%; in assay [3] (setting [8]), -24%; in assay [3] (at 50.0 µM) it was 81% (active); in assay [4] (setting [7]), -30%; in assay [4] (setting [8]) it was -2%; in assay [4] (at 50.0 µM), 71.8% (active). Further, the growth inhibition in assay [5] (setting [7]) is 13%; in assay [5] (setting [8]), -7%; in assay [5] (at 50.0 µM) it was 91% (active); in assay [6] (setting [7]) it was -31%; in assay [6] (setting [8]), -21%; in assay [6] (at 50.0 µM), 76.4% (active).
Regarding `CC(CN(CC(=O)O)CC(=O)O)N(CC(=O)O)CC(=O)O.[Cl][Pd][Cl]` (configuration not stated), the growth inhibition was 27% in assay [1] (setting [7]); 89% (active) in assay [1] (setting [8]); 88.3% (active) in assay [1] (at 50.0 µM); 7% in assay [2] (setting [7]); 87% (active) in assay [2] (setting [8]); 91.5% (active) in assay [2] (at 50.0 µM). The growth inhibition was 40% in assay [3] (setting [7]); 92% (active) in assay [3] (setting [8]); 82% (active) in assay [3] (at 50.0 µM); 14% in assay [4] (setting [7]); 81% (active) in assay [4] (setting [8]); 57.2% in assay [4] (at 50.0 µM). In addition, the growth inhibition in assay [5] (setting [7]) was 22%; in assay [5] (setting [8]), 91% (active); in assay [5] (at 50.0 µM), 86.4% (active); in assay [6] (setting [7]), 30%; in assay [6] (setting [8]) it was 83% (active); in assay [6] (at 50.0 µM), 90.7% (active).
Turning to `Cc1ccnc2c1ccc1c(C)ccnc12`, the growth inhibition is 10% in assay [1] (setting [7]); 98% (active) in assay [1] (setting [8]); 99% (active) in assay [1] (at 50.0 µM); -17% in assay [2] (setting [7]); 99% (active) in assay [2] (setting [8]); 99.1% (active) in assay [2] (at 50.0 µM). Besides, the growth inhibition was 14% in assay [3] (setting [7]); 99% (active) in assay [3] (setting [8]); 99.2% (active) in assay [3] (at 50.0 µM); -21% in assay [4] (setting [7]); 97% (active) in assay [4] (setting [8]); 98.5% (active) in assay [4] (at 50.0 µM). Besides, the growth inhibition in assay [5] (setting [7]) is -25%; in assay [5] (setting [8]) it was 98% (active); in assay [5] (at 50.0 µM) it was 99.1% (active); in assay [6] (setting [7]), 1%; in assay [6] (setting [8]) it was 98% (active); in assay [6] (at 50.0 µM), 99% (active).
`O=C1CCC/C(c2ccccc2)=N\N=C/1c1ccccc1`: the growth inhibition is 7% in assay [1] (setting [7]); 12% in assay [1] (setting [8]); 54.8% in assay [1] (at 50.0 µM); 10% in assay [2] (setting [7]); 16% in assay [2] (setting [8]); -6.6% in assay [2] (at 50.0 µM). In addition, the growth inhibition in assay [3] (setting [7]) was 10%; in assay [3] (setting [8]), 34%; in assay [3] (at 50.0 µM) it was 21.6%; in assay [4] (setting [7]), 8%; in assay [4] (setting [8]) it was 12%; in assay [4] (at 50.0 µM), -5.1%. Besides, the growth inhibition in assay [5] (setting [7]) was 11%; in assay [5] (setting [8]) it was 33%; in assay [5] (at 50.0 µM), 24.3%; in assay [6] (setting [7]), 4%; in assay [6] (setting [8]), 18%; in assay [6] (at 50.0 µM), 23.6%.
`CC(=O)Oc1cc2c(cc1OC(C)=O)OCC(c1ccccc1)C2` (configuration not stated): the growth inhibition in assay [1] (setting [7]) was 2%; in assay [1] (setting [8]), 45%; in assay [1] (at 50.0 µM) it was 69.3%; in assay [2] (setting [7]), 5%; in assay [2] (setting [8]) it was 48%; in assay [2] (at 50.0 µM) it was 56.3%. In addition, the growth inhibition in assay [3] (setting [7]) is 4%; in assay [3] (setting [8]) it was 60%; in assay [3] (at 50.0 µM), 76.5% (active); in assay [4] (setting [7]), 3%; in assay [4] (setting [8]) it was 20%; in assay [4] (at 50.0 µM), 35.9%. Also, the growth inhibition in assay [5] (setting [7]) is 41%; in assay [5] (setting [8]), 93% (active); in assay [5] (at 50.0 µM) it was 94.8% (active); in assay [6] (setting [7]), -10%; in assay [6] (setting [8]) it was 53%; in assay [6] (at 50.0 µM), 63.4%.
Take `CCCc1cc(=O)oc2c3c(c4c(c12)OC(C)(C)CC4)O[C@H](C)[C@@H](C)[C@H]3O`: the growth inhibition in assay [1] (setting [7]) is 8%; in assay [1] (setting [8]) it was 94% (active); in assay [1] (at 50.0 µM), 83.5% (active); in assay [2] (setting [7]), 17%; in assay [2] (setting [8]), 97% (active); in assay [2] (at 50.0 µM), 90.5% (active). Also, the growth inhibition was 14% in assay [3] (setting [7]); 96% (active) in assay [3] (setting [8]); 89.2% (active) in assay [3] (at 50.0 µM); 18% in assay [4] (setting [7]); 95% (active) in assay [4] (setting [8]); 88.7% (active) in assay [4] (at 50.0 µM). The growth inhibition in assay [5] (setting [7]) was 23%; in assay [5] (setting [8]) it was 96% (active); in assay [5] (at 50.0 µM) it was 86.8% (active); in assay [6] (setting [7]) it was 10%; in assay [6] (setting [8]), 95% (active); in assay [6] (at 50.0 µM) it was 86.5% (active).
As to `O=C1c2ccccc2NC(=O)C2C1C(c1ccccc1)CC2(O)c1ccccc1` (configuration not stated), the growth inhibition in assay [1] (setting [7]) is 7%; in assay [1] (setting [8]), 87% (active); in assay [1] (at 50.0 µM), 62.5%; in assay [2] (setting [7]), 7%; in assay [2] (setting [8]), 88% (active); in assay [2] (at 50.0 µM), 73.8% (active). Also, the growth inhibition in assay [3] (setting [7]) was 16%; in assay [3] (setting [8]) it was 70% (active); in assay [3] (at 50.0 µM) it was 72% (active); in assay [4] (setting [7]), -14%; in assay [4] (setting [8]), 51%; in assay [4] (at 50.0 µM), 68%. Besides, the growth inhibition is -27% in assay [5] (setting [7]); 75% (active) in assay [5] (setting [8]); 69.5% in assay [5] (at 50.0 µM); 21% in assay [6] (setting [7]); 86% (active) in assay [6] (setting [8]); 32.5% in assay [6] (at 50.0 µM).
As to `C/C=c1/[nH]c(=O)/c(=C\c2ccccc2)[nH]c1=O`, the growth inhibition in assay [1] (setting [7]) is -3%; in assay [1] (setting [8]) it was 9%; in assay [1] (at 50.0 µM), 11.3%; in assay [2] (setting [7]), 2%; in assay [2] (setting [8]), -1%; in assay [2] (at 50.0 µM), -3.8%. The growth inhibition in assay [3] (setting [7]) was -2%; in assay [3] (setting [8]), 2%; in assay [3] (at 50.0 µM), -5.45%; in assay [4] (setting [7]) it was 3%; in assay [4] (setting [8]), -2%; in assay [4] (at 50.0 µM) it was 24.6%. Further, the growth inhibition was -2% in assay [5] (setting [7]); -4% in assay [5] (setting [8]); -7.35% in assay [5] (at 50.0 µM); 24% in assay [6] (setting [7]); 1% in assay [6] (setting [8]); 4.35% in assay [6] (at 50.0 µM).
`COc1cc(C(=O)NC(CCC(=O)O)C(=O)O)ccc1N(C)Cc1cnc2nc(N)nc(N)c2n1` (configuration not stated): the growth inhibition in assay [1] (setting [7]) is -4%; in assay [1] (setting [8]), 66%; in assay [1] (at 50.0 µM), 89.8% (active); in assay [2] (setting [7]), -3%; in assay [2] (setting [8]), 93% (active); in assay [2] (at 50.0 µM) it was 97.2% (active). Moreover, the growth inhibition in assay [3] (setting [7]) is -7%; in assay [3] (setting [8]), 44%; in assay [3] (at 50.0 µM) it was 83.8% (active); in assay [4] (setting [7]), 2%; in assay [4] (setting [8]) it was -10%; in assay [4] (at 50.0 µM), -21.4%. The growth inhibition is -6% in assay [5] (setting [7]); -6% in assay [5] (setting [8]); 40.4% in assay [5] (at 50.0 µM); -51% in assay [6] (setting [7]); 29% in assay [6] (setting [8]); 74.1% (active) in assay [6] (at 50.0 µM).
